# Laboratory results published in PubChem BioAssay AID1224860 (National Center for Advancing Translational Sciences (NCATS), 2016).
# Records with an inconclusive call do not appear. Where a call stands in place of a potency, no number is given. Active and inactive are the calls of the source. Calls follow the shape of the dose curve; as a rule, active = well fitted cell-killing curve with a large enough effect; inconclusive = small, poorly fitted or top-dose-only effect; inactive = flat fitted curve, though single readings scatter.
# Test: Compound cytotoxicity measured by an ATP content assay as a counter-screen for lead compounds in human iPSC derived neural progenitor cells (hNPCs)
# Settings: human iPSC-derived NPC viability, ATP luminescence; series mostly up to 46.1 µM
# Procedure, shortened: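 hNPCs (human iPSC-derived) seeded 16–20 h, then exposed to compound for 6, 24 or 72 h at 37 C. ATP-content luminescence read after 10 min at room temperature; cytotoxicity expressed as percent inhibition of viability.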
row,SMILES,Potency
1,O=C1c2ccccc2-[n+]2ccc3c([nH]c4ccccc43)c21,2.18 µM (active)
2,CCCS(=O)c1ccc2nc(NC(=O)OC)[nH]c2c1 (configuration not stated),inactive
3,CC(=O)OC(C)OC(=O)C(C)c1ccc(-c2ccccc2)c(F)c1 (configuration not stated),inactive
4,O=C(O)c1ccccc1NCCc1ccccc1,inactive
5,O[C@@H](COc1cccc2ncccc12)CN1CCN(C2c3ccccc3[C@@H]3[C@H](c4ccccc42)C3(F)F)CC1 (some centres not stated),inactive
6,O=C(O)[C@H](CC(=O)N1C[C@@H]2CCCC[C@H]2C1)Cc1ccccc1,inactive
7,CCCCCCCCCCCC(=O)[O][Sn]([CH2]CCC)([CH2]CCC)[O]C(=O)CCCCCCCCCCC,inactive
8,Nc1cc(C(F)(F)F)ccc1S,19.5 µM (active)
9,CC(C)c1ccc2oc3nc(N)c(C(=O)O)cc3c(=O)c2c1,3.46 µM (active)
10,CCOCCOC(=O)/C=C/c1ccc(OC)cc1,inactive
11,O=C(Nc1ncc([N+](=O)[O-])s1)c1cccs1,inactive
12,NC(N)=NN=C(/C=C/c1ccc([N+](=O)[O-])o1)/C=C/c1ccc([N+](=O)[O-])o1,1.95 µM (active)
13,Cc1c(C(=O)O)c(O)cc2c1C(=O)c1c(O)c([C@@H]3O[C@H](CO)[C@@H](O)[C@H](O)[C@H]3O)c(O)c(O)c1C2=O,inactive
14,O=C(c1ccccc1)c1ccc2n1CCC2C(=O)O (configuration not stated),inactive
15,CC(C(=O)O)c1ccc2c(c1)[nH]c1ccc(Cl)cc12 (configuration not stated),inactive
16,CC(=Cc1ccccc1)C=C1SC(=S)N(CC(=O)O)C1=O,inactive

row,SMILES,Potency
1,Nc1nc2ccc([N+](=O)[O-])cc2s1,inactive
2,Oc1cc(O)cc(/C=C/c2ccc(O)c(O)c2)c1,7.74 µM (active)
3,CC(O)=C(C#N)C(=O)Nc1ccc(C(F)(F)F)cc1,13.8 µM (active)
4,O=C(O)c1ccccc1Nc1cccc(C(F)(F)F)c1,inactive
5,c1ccc(CCNc2nc(-c3ccccc3)cs2)cc1,inactive
6,Cc1cccc(C#Cc2ccccc2)n1,9.75 µM (active)
7,CNC1[C@H](O)C(O[C@@H]2C(O)C(O[C@H]3O[C@H]([C@@H](C)NC)CC[C@H]3N)[C@@H](N)C[C@H]2N)OC[C@]1(C)O (some centres not stated),inactive
8,COc1ccc(-c2cc(=S)ss2)cc1,inactive
9,COc1ccc(CC2=NN3C([C@@H](CCc4ccccc4)[C@@H](C)O)=NC(C)C3C(=O)N2)cc1OC (some centres not stated),inactive
10,CC1=C(CO)C(=O)O[C@@H]([C@@H](C)[C@H]2CC[C@H]3[C@@H]4C[C@H]5O[C@]56[C@@H](O)C=CC(=O)[C@]6(C)[C@@H]4CC[C@]23C)C1,inactive
11,C[C@@H]1CCN(C(=O)CC#N)C[C@H]1N(C)c1ncnc2[nH]ccc12,inactive
12,CC(C(=O)O)c1ccc(-c2ccccc2)c(F)c1 (configuration not stated),inactive
13,COc1ccnc2c1CCCCC2S(=O)c1nc2ccccc2[nH]1 (configuration not stated),inactive
14,COc1ccc2nc(NC(=O)Nc3ccccc3)sc2c1,7.74 µM (active)
15,CC(=C(CCOC(=O)C(C)C)SSC(CCOC(=O)C(C)C)=C(C)N(C=O)Cc1cnc(C)nc1N)N(C=O)Cc1cnc(C)nc1N,inactive
16,CC(=O)Oc1cccc2c1C(=O)c1c(OC(C)=O)cc(C(=O)O)cc1C2=O,inactive
